DT40 TDP1 no CPT = qHTS for Inhibitors of human tyrosyl-DNA phosphodiesterase 1 (TDP1): qHTS in cells in absence of CPT. DT40 Tdp1-/- hTDP1 cells, no CPT, ATP luminescence, 48 h. Potency, µM (titrated, usually from 46.2 µM), most hits filed as inhibitors. hit rate 15% among 420,000. AID 686978, 2013; further: nearly all actives have a fitted effect of over 55% in size
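Camptothecin absent (DMSO only). Human TDP1-complemented DT40 knockout cells, 400 cells/well, 37 °C for minimum 48 hr; ATP measured via CellTiter-Glo, 30 min dark incubation, luminescence.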
HT1080NT lethal = qHTS for induction of synthetic lethality in tumor cells producing 2HG: qHTS for the HT-1080-NT fibrosarcoma cell line; HT-1080-NT fibrosarcoma viability, CellTiter-Glo ATP luminescence, 48 h; Potency, µM (doses to about 46.1 µM), actives largely listed as cytotoxic; hit rate 1.6% among 360,000; AID 686970, 2013;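 further: NT is the 2HG producing partner of a matched IDH1 knockdown line; nearly all actives have a fitted effect of over 55% in size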
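HT-1080-NT; 750 cells/well; 5% FBS RPMI; 48 h compound, 37 degrees C; CellTiter-Glo luminescence; curve fitting and curve-class assignment.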
ELG1 repair inh = qHTS screen for small molecules that inhibit ELG1-dependent DNA repair in human embryonic kidney (HEK293T) cells expressing luciferase-tagged ELG1 | Potency, µM (top dose mostly 46.1 µM), most hits filed as inhibitors | HEK293T ELG1-luciferase reporter, luminescence, 16 h; DNA damage induced by 5-fluorouridine | hit rate 2.3% among 330,000; further: nearly all actives have a fitted effect of over 55% in size
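Reporter activity after DNA damage by 5-fluorouridine is monitored. Compound-treated cells incubate 16 hr at 37 °C, then ONE-Glo is added for 30 min before luminescence reading.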
IL1B secr inh = qHTS for Inhibitors of Inflammasome Signaling: IL-1-beta AlphaLISA Primary Screen; THP-1 LPS/ATP IL-1B secretion, AlphaLISA, 16 h; active compounds read low; activity change, % at 57.5 µM; hit rate 4.7% among 360,000; in the data active means activity change below about -50%; inconclusive means mostly about -30% to -49%
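Secreted IL-1B measured by AlphaLISA bead assay after 16 h compound exposure of THP-1 cells; compounds (final up to 57.5 uM) added 1 h before LPS (250 ng/mL) and ATP (1.25 mM) stimulation; lower signal means less secretion.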
HT1080 IDH1KD tx = qHTS for induction of synthetic lethality in tumor cells producing 2HG: qHTS for the HT-1080-IDH1KD cell line. HT-1080 IDH1 knockdown viability, ATP luminescence, 48 h. Potency, µM (titrated, usually from 46.1 µM), actives largely listed as cytotoxic. hit rate 2% among 360,000. AID 686971, 2013
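Using the IDH1-knockdown HT-1080 line run in the same batch and compound series as the NT line, viability after 48 h at 37 °C was determined by CellTiter-Glo luminescence and expressed as % activity.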
TDP1 cell CPT = qHTS for Inhibitors of human tyrosyl-DNA phosphodiesterase 1 (TDP1): qHTS in cells in presence of CPT | chicken DT40 Tdp1-/-;hTDP1 cells + 20 nM CPT, ATP luminescence, 48 h | Potency, µM (titrated, usually from 46.2 µM), hits mostly inhibitors | hit rate 12% among 420,000; further: nearly all actives have a fitted effect of over 55% in size
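Chicken DT40 Tdp1-/- cells stably complemented with human TDP1 were seeded at 400 cells/well in medium containing 20 nM camptothecin, exposed to pin-transferred compounds, and grown at 37 °C for at least 48 hr. Viability was read as ATP luminescence.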
Of the large screens only hits and unclear results are named; the others gave an inactive call; ! = a repeat was not active. Sampled rows, rich in hits. Any-hit rate of the full collection: about 19%. Unless noted, the call rests on the fitted dose curve; in most records, active means well fitted curve in the direction sought with a large enough effect; inconclusive means small, poorly fitted or top-dose-only effect, or another doubt; inactive means no such curve, though single readings can be large; an effect the other way counts as inactive or inconclusive.

Cc1cccc(-n2ccnc2SCC(=O)Nc2cccc(S(=O)(=O)NC3=NCCC3)c2)c1C	DT40 TDP1 no CPT inconclusive, TDP1 cell CPT inconclusive
CCc1nc2nc(C)cc(Nc3ccc(OC)cc3OC)n2n1	none (no result: HT1080NT lethal, ELG1 repair inh, IL1B secr inh, HT1080 IDH1KD tx)
CCOc1ccc(C(=O)N2CCC(c3nc(-c4ccc(S(=O)(=O)N5CCCC5)cc4)no3)CC2)cc1	DT40 TDP1 no CPT 23.1µM, TDP1 cell CPT 20.6µM (no result: HT1080NT lethal, ELG1 repair inh, IL1B secr inh, HT1080 IDH1KD tx)
CC1(C)Cc2c(sc3[nH]c(=S)n(Cc4ccco4)c(=O)c23)CO1	DT40 TDP1 no CPT inconclusive, HT1080NT lethal inconclusive, IL1B secr inh inconclusive, HT1080 IDH1KD tx inconclusive, TDP1 cell CPT 21µM
Cc1cccc(C)c1-n1ncc(C(=O)NCCN2CCOCC2)c1C1CCN(C(=O)OC(C)(C)C)CC1	none (no result: HT1080NT lethal, ELG1 repair inh, IL1B secr inh, HT1080 IDH1KD tx)
Nc1cnccn1	none (no result: HT1080NT lethal, ELG1 repair inh, IL1B secr inh, HT1080 IDH1KD tx)
Cc1cc(Cl)ccc1C(=O)C1CCCN(C(=O)c2ccoc2)C1 (stereo unspecified)	DT40 TDP1 no CPT 15µM, TDP1 cell CPT inconclusive
O=c1[nH]cnc2onc(-c3ccc(F)cc3)c12	none
Cc1ccc2nc(-c3ccsc3)c(NC3CCCC3)n2c1	DT40 TDP1 no CPT 13µM, TDP1 cell CPT 10µM
COc1ccc(OC)c(C2=NS(=O)(=O)N(C)C(C(=O)Nc3ccc(C(C)=O)cc3)=C2)c1	DT40 TDP1 no CPT 15µM, ELG1 repair inh inconclusive, IL1B secr inh inconclusive, TDP1 cell CPT 18µM
Cc1cn2c(=O)c(S(=O)(=O)NCc3ccccc3Cl)c(C)nc2s1	none (no result: HT1080NT lethal, ELG1 repair inh, IL1B secr inh, HT1080 IDH1KD tx)
Cn1nnc2cc(C(=O)N3CCN(c4ccccn4)CC3)ccc21	none
CCCCCCc1cc2cc(-c3nnc(-c4ccccc4O)o3)c(=O)oc2cc1O	DT40 TDP1 no CPT 7.3µM, ELG1 repair inh inconclusive, TDP1 cell CPT 8.2µM
CCCCOP(=O)(OCCCC)C1(NS(=O)(=O)c2ccccc2)C=CC(=O)c2ccccc21 (stereo unspecified)	DT40 TDP1 no CPT 23µM, HT1080NT lethal 21µM, ELG1 repair inh inconclusive, HT1080 IDH1KD tx 23µM, TDP1 cell CPT 16µM
NC(=O)c1sc2nc(-c3cccnc3)ccc2c1N	DT40 TDP1 no CPT inconclusive, ELG1 repair inh inconclusive, IL1B secr inh -67, TDP1 cell CPT inconclusive
COc1ccc(N(C(=O)c2ccco2)C(C(=O)NC2CCCCC2)c2ccccc2)cc1 (stereo unspecified)	DT40 TDP1 no CPT 26µM, TDP1 cell CPT 16µM (no result: ELG1 repair inh)
Cc1noc(C)c1C(=O)OCC(=O)Nc1c(F)cccc1F	DT40 TDP1 no CPT 18µM, TDP1 cell CPT 16µM
Cc1csc(-c2nc3ccccc3n2C(C(=O)NC(C)(C)C)c2ccccc2)c1 (stereo unspecified)	DT40 TDP1 no CPT 29µM, TDP1 cell CPT inconclusive (no result: ELG1 repair inh)
CC(C)N1CC=C2C(C#N)=C(N)C(C#N)(C#N)C(c3ccccc3)C2C1 (stereo unspecified)	DT40 TDP1 no CPT 14.1µM, TDP1 cell CPT inconclusive
CCC(Cc1ccccc1)NC(=O)C1CC1 (stereo unspecified)	none
CCCc1cc(=O)oc2cc(C)cc(OC(C)C(=O)NCc3ccncc3)c12 (stereo unspecified)	none
COc1cccc(-c2noc(COc3ccc(C(C)(C)C)cc3)n2)c1	none (no result: HT1080NT lethal, ELG1 repair inh, IL1B secr inh, HT1080 IDH1KD tx)
Fc1ccc(CNc2nc(-c3ccccc3)cc(C(F)(F)F)n2)cc1	DT40 TDP1 no CPT inconclusive, TDP1 cell CPT 20.6µM (no result: HT1080NT lethal, ELG1 repair inh, IL1B secr inh, HT1080 IDH1KD tx)
COc1ccc(NC(=O)C(c2ccc(OC)cc2)N(C)C(=O)Cc2cccs2)cc1 (stereo unspecified)	IL1B secr inh inconclusive, TDP1 cell CPT 23µM!
Cc1onc(-c2ccccc2)c1C(=O)OCC(=O)N(C)c1ccccc1	none
CC1CCN(c2cc3c(cc2F)c(=O)c(S(=O)(=O)c2cccc(Cl)c2)cn3Cc2ccccc2)CC1	none (no result: HT1080NT lethal, ELG1 repair inh, IL1B secr inh, HT1080 IDH1KD tx)

Bioassay records: PubChem BioAssay, National Center for Advancing Translational Sciences (NCATS)
